Source: PubChem (National Center for Advancing Translational Sciences (NCATS))
TRPV1 ag: HTS Assay for Compounds that Act as Agonists of the Vanilloid Receptor 1 | Transient receptor potential cation channel subfamily V member 1 (Homo sapiens), Q8NER1 | TRPV1-expressing cells, Fluo-8 calcium influx, agonist mode | activation, % at 8.33 µM | 0.19% of 320,000 active | AID 540275, 2011; in the data active means activation above about 80%; inconclusive means between about 30% and that limit; further: 0% is about no effect
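TRPV1-expressing cells were cultured overnight at 35.5C and loaded with Fluo-8 calcium dye for 40 to 90 min at room temperature. After a 10 s baseline, compound was added and calcium influx was read kinetically for 3 min (ex 480/em 520 nm).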
D1 antag: Antagonist of Human D 1 Dopamine Receptor: qHTS. D(1A) dopamine receptor (Homo sapiens), P21728. HEK293 TREx D1 cells, calcium flux, dopamine EC80; stronger effect = lower value. activity change, negative = inhibition, % at 10 µM. 3.2% of 360,000 active. AID 504652, 2011; in the data active means activity change below about -30%; further: on the % scale 0 is the no-effect control and ±100 the full control effect
Target sequence (P21728 whole entry, looked up): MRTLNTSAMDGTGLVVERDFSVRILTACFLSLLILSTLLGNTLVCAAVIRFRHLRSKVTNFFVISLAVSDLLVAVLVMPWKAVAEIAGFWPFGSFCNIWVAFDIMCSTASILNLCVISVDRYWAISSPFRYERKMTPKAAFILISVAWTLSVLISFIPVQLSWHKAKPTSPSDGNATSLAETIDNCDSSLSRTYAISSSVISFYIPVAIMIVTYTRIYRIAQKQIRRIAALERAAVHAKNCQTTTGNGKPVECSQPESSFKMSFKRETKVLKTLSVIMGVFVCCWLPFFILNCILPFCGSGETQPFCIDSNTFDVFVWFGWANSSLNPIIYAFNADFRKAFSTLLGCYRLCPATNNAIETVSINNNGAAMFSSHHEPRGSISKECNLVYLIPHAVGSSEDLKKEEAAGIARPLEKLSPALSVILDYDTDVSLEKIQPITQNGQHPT
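HEK293 T-REx cells expressing inducible, force-coupled D1 receptor; no-wash Ca dye, 30–90 min RT. Cmpd → 180 s read at 1 Hz → EC80 DA → 180 s read.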
D1 agonist: Allosteric Agonists of the Human D1 Dopamine Receptor: qHTS | D(1A) dopamine receptor (Homo sapiens), P21728 | HEK293 T-REx D1 cells, calcium flux, agonist mode | activation, % at 2 µM | 1% of 360,000 active | AID 504660, 2011; in the data active means activation above about 30%; further: 0% is about no effect
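Inducible HEK293 T-REx D1 cells, force-coupled to calcium signalling, were plated at 4000 cells/well with tetracycline and held overnight at 30 C. After no-wash calcium dye loading, compound-evoked calcium rise over 180 s flagged agonists.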
TRPV1 PAM: HTS Assay for Compounds that Act as Potentiators of the Vanilloid Receptor 1; potentiation, % at 8.33 µM; TRPV1-expressing cells, Fluo-8 calcium influx, capsaicin EC20 potentiation; 0.02% of 320,000 active; in the data active means potentiation above about 80%; inconclusive means between about 30% and that limit; further: 0% is about no effect
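Fluo-8 calcium influx in TRPV1-expressing cells, kinetic read (ex 480/em 520 nm). Compound added and read 3 min for agonist activity, followed by capsaicin at EC20 final and 2 min further read for enhancement.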
D1 PAM: Potentiators of Human D1 Dopamine Receptor: qHTS; potentiation, % at 10 µM; 0.036% of 360,000 active; HEK293 TREx D1 cells, calcium flux, dopamine EC20 potentiation; D(1A) dopamine receptor (Homo sapiens), P21728; in the data active means potentiation above about 30%; further: 0% is about no effect
Starred values were filed as active, the others as inactive; ? = inconclusive; . = no result given. A selection: hits, their analogues and other compounds. The true share with any hit is near 4.2%.

SMILES	TRPV1 ag	D1 antag	D1 agonist	TRPV1 PAM	D1 PAM
O=C(Nc1cccc([N+](=O)[O-])c1)Nc1cccs1	?	-35.4*	23.5	-12.8	-11.5
CCc1nn2c(=O)cc(COC(=O)CNC(=O)COc3ccc(C)cc3)nc2s1	.	-51.5*	0.7	.	-9.7
Cc1ccc(CNC(=O)COc2cccc3c2OC(C)(C)C3)cc1	-10.8	-7.8	8.4	8.2	-3.2
COc1ccc(NC(=O)COC(=O)CC2CC3CCC2C3)c([N+](=O)[O-])c1 (stereo unspecified)	14.9	-96.6*	3.6	-17.0	-1.6
CC1CCN(C(=O)C2CCCN(c3ncnc4c3nc3n4CCCCC3)C2)CC1 (stereo unspecified)	12.9	-37.3*	0.3	1.7	0.0
CCCN(C(=O)NCc1noc2ccc(C)cc12)c1ccc(Cl)c(Cl)c1	.	3.7	8.8	.	-1.7
CNc1cccccc1=S	0.4	-56.3*	-0.2	-5.0	0.7
Cc1ccc(C(=O)C2CCN(CC(=O)N3CCN(c4ccc(F)cc4)CC3)CC2)cc1	1.3	-30.9*	5.2	5.0	-4.3
COc1cccc(NC(=O)CSCn2nnc3c(=O)[nH]c(Cc4ccc(F)cc4)nc32)c1	.	-2.1	-1.2	.	-0.7
CC(Sc1nncn1C)C(=O)Nc1ccc(N2CCCCC2)cc1 (stereo unspecified)	-1.3	-35.2*	1.6	0.3	0.3
CC1CCN(C(=O)Cn2cc(SCc3cccc(F)c3)c3ccccc32)CC1	.	7.1	1.9	.	-7.0
Cc1cc(C)cc(N2CCn3c2nc2c3c(=O)n(CCCc3ccccc3)c(=O)n2C)c1	.	4.6	2.2	.	-1.1
Cc1cc(C)cc(-n2c(C)cc(/C=N/NC(=O)CSc3ncccn3)c2C)c1	-0.4	14.2	44.1*	4.0	6.5
COc1ccc(NC(=O)c2oc3ccc(S(=O)(=O)N4CCC5(CC4)OCCO5)cc3c2C)cc1Cl	.	-28.2	-1.6	.	-3.2
Cc1noc(C)c1CN(C(=S)NC(C)C)c1ccccc1	2.2	-32.3*	3.1	1.4	-4.7
COC(=O)c1ccc(CSc2ccc3nnc(-c4cccnc4)n3n2)o1	-0.3	-46.0*	2.2	-0.1	-13.9
Nc1c(C(=O)NCc2ccc3c(c2)OCO3)nnn1CC(=O)Nc1ccc(Br)cc1	9.4	4.8	6.1	9.3	-4.2
CCOC(=O)C1CCN(S(=O)(=O)c2cc(-c3onc(C)c3C)ccc2OC)CC1	.	29.7	1.4	.	-0.8
Cc1cccc([S+](=O)([O-])NC2CCN(C#N)CC2)c1	.	-81.0*	2.0	.	-0.1
CCN(CC)C(=O)c1ccc(-c2nnc(Nc3ccc(O)cc3)c3ccccc23)cc1	0.0	-2.8	0.2	-8.3	43.1*
COc1ccc(C2CC(c3ccc(F)cc3)=NN2c2ccccc2)cc1OC (stereo unspecified)	1.8	-78.4*	5.7	-12.6	0.7
Cc1ccc(C(=O)NC(=S)NNC(=O)c2ccccc2O)cc1	4.9	-16.4	55.2*	27.8	-0.8
O=C(CCn1ccc2cc(S(=O)(=O)N3CCCC3)ccc21)NCc1cccc(Br)c1	.	15.0	22.4	.	-1.8
Cc1nn(-c2ccccn2)c2c1C(c1ccsc1)C1=C(CCCC1=O)N2 (stereo unspecified)	?	-86.1*	0.4	-6.6	-4.0
COC(=O)c1cn[nH]c1NC(=S)Nc1ccc(Cl)c(Cl)c1	2.0	-26.4	4.5	-5.2	0.5
SMILES	TRPV1 ag	D1 antag	D1 agonist	TRPV1 PAM	D1 PAM
COc1ccc(OC)c(CCNC(=O)c2c(C)oc3ncn(C)c(=O)c23)c1	.	-30.6*	0.7	.	-7.2
Cc1ccc2c(CNC3CCC(C)CC3)c(C(=O)O)n(Cc3cccc(F)c3)c2c1 (stereo unspecified)	.	16.5	-0.6	.	4.4
COc1cccc(-c2cn3c(n2)sc2cc(C(=O)NCCCc4ccccc4)ccc23)c1	.	-33.9*	4.1	.	3.4
O=C(CSc1nc2ccccc2s1)N1c2ccccc2Sc2ccc(Cl)cc21	-2.3	-48.9*	2.0	2.6	-9.6
Cc1ccc(NC(=O)c2cc(C(C)(C)C)nn2Cc2ccccc2)cc1	?	-14.0	3.2	5.2	-0.2
CC(C)c1nn2c(=O)cc(COC(=O)c3ccc(NC(=O)c4cccs4)cc3)nc2s1	.	-18.1	16.3	.	-0.2
